Hits are enriched below; roughly 2.8% of the tested compounds scored in any of these assays.
ERa SRC1 pot – enhancers of ERα–SRC-1 coactivator binding, primary screen, biochemical, TR-FRET, ERα LBD, low estradiol; hit rate 1.3% among 86,000; AID 639, 2007; Estrogen receptor (Homo sapiens), P03372; TR-FRET ERalpha-LBD/SRC-Cy5 coactivator binding, 2 h; 100 = basal binding, no effect; coactivator binding (% of control), % at 25.6 µM; in the data active = activity above about 200%;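 also: binding measured in presence of low estradiol as agonist stimulus; 0% = peptide alone without receptor and 100% = receptor with peptide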
MRP-1 activ – H69AR viability gain despite doxorubicin, primary screen, MRP-1 activator project, H69AR cells, CellTiter-Glo; viability rescue; hit rate 0.61% among 140,000; viability increase, % at 10 µM; AID 799, 2007;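 active = viability gain under doxorubicin at or above a set limit, the compound median plus 3 SD, cut at about 4.7% in these data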;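 also: MRP-1 overexpressing cells given doxorubicin 25 µM after compound pretreatment; 18-22 h compound pretreatment then 72 h with doxorubicin before readout; 0% = doxorubicin-only wells and 100% = vehicle-treated cells without doxorubicin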
ERa coact inh – ERα–SRC-1 coactivator interaction inhibitors, primary screen, biochemical, TR-FRET, ERα LBD, estradiol-bound; hit rate 1.7% among 86,000; AID 629, 2007; inhibition, % at 25.6 µM; TR-FRET ER-alpha LBD / SRC-1 peptide; in the data active = inhibition above about 50%;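 also: 0% = receptor plus peptide control and 100% = peptide only without receptor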
Smad3 FoxH1 inh – Smad3/FoxH1 peptide binding inhibitors, primary screen, biochemical, TR-FRET | Mothers against decapentaplegic homolog 3 (Homo sapiens), P84022 | TR-FRET Smad3/Dy647-FoxH1 peptide binding, europium anti-His | inhibition, % at 25 µM | hit rate 0.29% among 88,000 | AID 630, 2007;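 active = compounds that reduce the energy-transfer binding signal between the protein and its labelled peptide by more than half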;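 also: 0% = Smad3 plus labelled peptide maximal FRET and 100% = peptide-only background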
ERb coact inh – inhibitors of ERβ-SRC1 coactivator interaction, primary screen, biochemical, TR-FRET, ERβ LBD, SRC-1 peptide | Estrogen receptor beta (Homo sapiens), Q92731 | hit rate 1.3% among 86,000 | TR-FRET ER-beta LBD / SRC1-Cy5 peptide binding; receptor agonist-loaded with 1 µM estradiol | inhibition, % at 25.6 µM | AID 633, 2007;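 active = compounds whose percent inhibition of the receptor-coactivator binding signal exceeds about 50% in the single-dose screen, limit read from the data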;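 also: 0% = receptor plus peptide wells without compound and 100% = peptide-only wells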
Target sequence (Q92731 whole entry, looked up, the tested form may be a part): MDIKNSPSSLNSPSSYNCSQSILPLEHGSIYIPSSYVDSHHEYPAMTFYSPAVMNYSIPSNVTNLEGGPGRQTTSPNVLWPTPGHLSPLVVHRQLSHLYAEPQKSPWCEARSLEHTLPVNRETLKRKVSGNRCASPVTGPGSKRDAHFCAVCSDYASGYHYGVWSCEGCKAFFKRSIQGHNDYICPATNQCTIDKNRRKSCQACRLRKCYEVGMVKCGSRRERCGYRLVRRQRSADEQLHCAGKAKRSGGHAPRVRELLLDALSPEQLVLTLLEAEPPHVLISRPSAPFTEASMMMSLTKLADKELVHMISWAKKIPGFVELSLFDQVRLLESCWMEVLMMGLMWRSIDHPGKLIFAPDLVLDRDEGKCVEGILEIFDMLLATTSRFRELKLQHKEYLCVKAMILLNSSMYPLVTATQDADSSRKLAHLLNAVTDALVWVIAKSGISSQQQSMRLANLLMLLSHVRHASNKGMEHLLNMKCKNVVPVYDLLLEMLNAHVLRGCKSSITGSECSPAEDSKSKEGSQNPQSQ
MRP reversal – reversal of MRP1-mediated doxorubicin resistance, primary screen, H69AR cells, doxorubicin co-treatment; H69AR cells + 2 uM doxorubicin, CellTiter-Glo, 72 h; differential viability (reversal), % at 10 µM; hit rate 0.04% among 85,000;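 active = viability drop by adding the cancer drug above about 55%, with treated viability meeting a 40% cutoff, limit read from the data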;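 also: viability without doxorubicin minus viability with 2 µM doxorubicin for each compound; larger differential means the compound sensitizes cells more to doxorubicin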
Active calls of the source: *; nt = no result given; [ ] = remark or other dose.

SMILES	ERa SRC1 pot	MRP-1 activ	ERa coact inh	Smad3 FoxH1 inh	ERb coact inh	MRP reversal
COc1ncnc2c1oc1nc(CC(C)C)c3c(c12)CCCC3	86	7.2*	-11	5	-5	-3
N#Cc1c(N2CCCCC2)nc(N)c2c(N)nc3c(c12)CC(c1ccccc1)O3 (stereo not given)	217*[fluorescence artefact?]	-4	23	-12	29	26
CCS(=O)(=O)N1CCC(C(=O)NCCCN2CCC(Cc3ccccc3)CC2)CC1	134	-3	-3	8	-5	5
COc1cc2[nH]c(=O)n(CCC(=O)N3CCN(c4cccc(C)c4C)CC3)c(=O)c2cc1OC	116	-1	53*[fluorescence artefact?]	5	7	1
C=CCc1c(C)nc(-c2ccccc2)nc1Nc1ccc(O)cc1	nt	-4	nt	nt	nt	nt
Cc1ccc2oc(=O)c3cc(C(=O)Nc4cc(-c5cccc(F)c5)no4)sc3c2c1	nt	-2	nt	nt	nt	nt
CCOc1cccc(NC(=O)C2CCCN(S(=O)(=O)c3ccc(-n4cnnn4)cc3)C2)c1 (stereo not given)	237*[fluorescence artefact?]	0	-8	3	-1	nt
O=C1CN(C(=O)c2ccccc2F)c2ccccc2N1	157	0	-7	9	0	8
CC(C)CCNC(=O)c1cc(-c2ccco2)nc2ccccc12	93	-3	3	1	3	4
Cc1ccc(-c2nc(NC(=O)CSc3ccc4ccccc4n3)ns2)cc1	nt	0	nt	nt	nt	nt
CCSc1nnc(NC(=O)COc2ccc3ccccc3c2)s1	259*[fluorescence artefact?]	-2	21	6	11	-13
O=C(NCC1c2ccccc2CCN1C(=O)CN1CCOCC1)C1CCCCC1 (stereo not given)	111	0	6	63*[fluorescence artefact?]	1	3
S=C(Nc1ccc2c(c1)Cc1ccccc1-2)Nc1ccc2c(c1)Cc1ccccc1-2	nt	nt	nt	-169	nt	nt
CCCCn1c(O)c(/C=C2\C=NN=C2c2ccccc2)sc1=S	nt	4	nt	nt	nt	nt
O=C(COC(=O)c1cn(-c2ccccc2)nc1-c1cccs1)NC1CC1	202*	-1	7	3	10	-5
O=C(c1cccc(Cl)c1)N(Cc1cccs1)C1CCS(=O)(=O)C1 (stereo not given)	108	-3	0	1	-1	8
Cn1nc(CC(=O)Nc2ncc(Br)s2)c2ccccc2c1=O	88	-3	36	18	50*	19
N=C1C=CC(=C(c2ccc(N)cc2)c2ccc(N)cc2)C=C1	nt	nt	nt	3	nt	nt
CC(C)CN(CC#N)CC(C)C	nt	nt	nt	15	nt	nt
O=C(O)[C@@H](Cc1c[nH]c2ccccc12)C(=O)NO	nt	nt	nt	5	nt	nt
CC(C)Oc1nc(-c2ccccc2O)nc2ccccc12	222*[fluorescence artefact?]	-1	9	-11	9	9
C=CCn1c(SCC(=O)Nc2sc3c(c2C#N)CCC3)nnc1C1COc2ccccc2O1 (stereo not given)	nt	-1	nt	nt	nt	nt
COc1ccc(-c2cc(-c3ccccc3)nc(SCC(=O)Nc3nccs3)c2C#N)cc1	nt	-3	nt	nt	nt	nt
COC(=O)c1ccc2c(c1)N(Cc1nc(-c3cccc(C)c3)oc1C)C(=O)C1CCCN21 (stereo not given)	93	-1	59*	-2	42	-5
Cc1ccc2nc(NC(=O)CSCc3ccccc3)sc2c1	107	-1	-2	1	85*[fluorescence artefact?]	10
SMILES	ERa SRC1 pot	MRP-1 activ	ERa coact inh	Smad3 FoxH1 inh	ERb coact inh	MRP reversal
COc1ccc(NC(=O)c2c(F)cccc2F)cc1S(=O)(=O)Nc1ccc(Br)cc1	nt	6.3*	nt	nt	nt	nt
Oc1c(C=C2N=c3ccccc3=N2)sc(=S)n1-c1ccc(F)cc1	nt	9.2*	nt	nt	nt	nt
Cc1nn2c(N3CCN(C(=O)c4ccco4)CC3)cc(C(C)(C)C)nc2c1-c1ccc(Cl)cc1	nt	-4	nt	nt	nt	nt
CC(C)c1ccc(CNc2ccc(N3CCOCC3)cc2)cc1	530*[fluorescence artefact?]	-2	0	8	-2	7
CC1CCC2(CC1)NC(=O)N(CC(=O)c1ccc[nH]1)C2=O (stereo not given)	80	-2	75*	-5	36	-3
CC1CCN(CC(=O)N2c3ccccc3Sc3cc4ccccc4cc32)CC1	nt	nt	nt	2	nt	nt
COCCNS(=O)(=O)c1cc(-c2nn(C)c(=O)c3ccccc23)ccc1C	98	-1	2	3	16	0
CCN(CC)c1ccc(-c2nnc(SCC(=O)Nc3ccccc3C#N)n2-c2ccccc2)cc1	104	-4	52*[fluorescence artefact?]	-4	29	-26
C[C@@H](CS(=O)(=O)Cc1ccccc1)C(N)=O	nt	nt	nt	2	nt	nt
CN1CCC[C@H]1c1cccnc1.O=C(O)c1ccccc1O.O=C([OH2+])c1ccccc1O.O=C([OH2+])c1ccccc1O.O=C([OH2+])c1ccccc1O.[Mn]	nt	nt	nt	19	nt	nt
COc1ccc(Cc2nnc(N/N=C/c3ccc(O)cc3O)[nH]c2=O)cc1OC	nt	6.0*	nt	nt	nt	nt
CCCSc1nc2c(cnn2-c2ccc(C)c(C)c2)c(=O)[nH]1	244*[fluorescence artefact?]	-1	50*[fluorescence artefact?]	4	54*[fluorescence artefact?]	5
Cc1ccc(OC2=NS(=O)(=O)c3ccccc32)cc1	84	-3	8	-9	0	-31
O=C1CC(c2ccc(S(=O)(=O)NCCOc3ccccc3)cc2)CN1 (stereo not given)	124	0	3	3	57*	19
Cc1ccc2c(c1)nnn2C1CCN(CC(=O)Nc2ccc3c(c2)OCCO3)CC1	122	-2	2	3	-12	4
Cc1cc(NC(=O)Cc2cccs2)no1	17	-3	97*[fluorescence artefact?]	5	89*[fluorescence artefact?]	-16
O=C1NC(=Nc2ccccc2)SC1Cc1cccc(Cl)c1Cl (stereo not given)	nt	5.7*	nt	nt	nt	nt
COCCn1c(=O)[nH]c2cc(C(=O)NCCN3CCN(c4cccc(Cl)c4)CC3)ccc2c1=O	nt	-2	nt	nt	nt	nt
Cc1cn([C@@H]2C[C@H](O)[C@@H](COC(N)=O)O2)c(=O)[nH]c1=O	nt	nt	nt	5	nt	nt
CCOP(=O)(OCC)C(NC(=O)Nc1ccc(Cl)cc1)C(=O)N(CC)CC (stereo not given)	nt	8.9*	nt	nt	nt	nt
COc1ccc(C(=O)NCc2ccc3c(c2)OCO3)cc1S(=O)(=O)N(C)Cc1ccccc1	nt	7.3*	nt	nt	nt	nt
Cc1nc2c(c(=O)n1CC1CCCO1)c1nc3ccccc3nc1n2CCC(C)C (stereo not given)	88	nt	76*	9	23	-10
c1csc(-c2csc3nc(CN4CCOCC4)nc(NCc4ccc5c(c4)OCO5)c23)c1	97	-2	2	-4	7	17
